# Test results: the supplement of paper PMC6555819
# Test system: LXRa homodimer (NR concentration 270 nM)
# Assay: PBM binding z-score (relative to random genomic background probes); higher = stronger binding; sequences stand for … in GC…GCGATTGACAGCGTAGAATGAAGG
# How it was run: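 Random background probes are the reference for binding z-scores. These scores derive from regression-normalized fluorescence on custom Agilent 4×180K protein-binding microarrays incubated 1 h with ligand-free nuclear receptor dimers. Binding was detected with antibodies against each partner (one per run).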
row,Sequence,PBM binding z-score
1,TCTTGTAGATCACGCAGGTTAAGAAAGCCTGAGT,-0.162
2,TCTAGCAGGCCAGAAGGTCACTCAAGAGGTACGG,0.0558
3,TTACCAAGGTGAAATGTCGTTGATGCACGCCTTG,-0.432
4,CCTTACGGGTCACTTCAGGTTATAGCATCGGAGT,2.3
5,CCTATCAGGCCAGGGTCACTCAAGCATTTCGCTT,-0.264
6,AGAATGAGGTTAAGATCAGGTAAACAGAATACAT,-0.00313
7,AGAATGACGTTACCAAAGATCAGGGAAACGCTTG,-0.236
8,ATCGAAAGGTCGAAGATGAGTATACCCACCCGAA,0.43
9,TCGAGTAGGTTAGGGGCATTAAGAATGGCGTCGA,-0.184
10,TAGCCTAGGTCATTCAGGGGCCAGTATCGAAAGC,0.945
11,CCAGACAGGTGAGAAGGTAACGCAGCCTCGATTA,-0.18
12,CCTCGGAGGACAGAAGGTCAGAGCTGTCCGCTTT,-0.0944
13,CGAACTAGGTCATTGATAGGACAGTGAATAGTAA,0.471
14,GATACAGTGTCAGCTAGAGGCCAGAGTATGGAAA,-0.437
15,GATACACGGTCAGCTAGAGGCCAGAGTATGGAAA,-0.281
16,GCAGACAGGTGAAACGCGGGTAACTCAGGGTGGC,-0.771
17,GCTTGTTGATCAAGGTTAAGAAAGACTAAGCTAA,-0.456
18,ATATGTAGGTTATCGGGTCCTTCAGTTTGCGCAT,0.528
19,CCTACTGGGCCATCATGTCATTGATATCAACGTT,-0.139
20,ATCGGAAGGTCGTGAGGTGAGTATACAGAAAGGC,0.212

row,Sequence,PBM binding z-score
1,TTACCAAGGTGAGCTAAGGTCGTTGATCCAACTC,-0.466
2,CCTGCTAGGCCAATGGTCAGCTAAAGCAGCTCGC,-0.698
3,CGTTCAAGGTCAATGCTAGGTCAGTGAAAGCATT,2.89
4,ATCGAAAGGTCGAAGGTGGGTATACCCACCCGAA,0.0928
5,CGTCCAAGGTCAAGGTTAGTGAAAGAGACTCGAA,0.37
6,TCATATTGGTAAAAGGTGAAAGTCGGTGTGGTAA,0.474
7,GATACAGGGTTAGCTAGAGGCCAGAGTATGGAAA,-0.451
8,CGAACTAGCTCATCCAGGACAGTGAATACATTGA,0.0441
9,CGTCCAAGGTCAAGGTCAGCGAAAGAGACTCGAA,1.11
10,CCTACTGGGCCAGGGTCATTGATCAGTCAAAGCA,0.0124
11,AGAATGAGGTAATTAAGATCAGGGAATTGCGGTC,-0.0232
12,CGTCAAAGTGCAACTAAGGTAACGTAAAGCACGC,-0.122
13,TAGCCTAGGTCATTGGGCCGGTATAGTACGCATC,0.765
14,TCATATAGGTAAAGGTTAAAGTCGAACGATATGA,0.888
15,TCTTGTAGATCAACAGGAGGTTAAGGAAGATCGA,-0.0408
16,AATTACGGGTCAACGAGGTTATAGCACGCGTATA,3.47
17,CTCGAAAGGTCGTGCACAGGTGAGTATACCAAAC,0.217
18,TCTCGGACGACACGAAGGTCAGAGCTTTCCAGAG,-0.0974
19,ACTAGCAGGCCAAGGTTGGGTCACTCAAACAAAG,-0.416
20,TTACCAAGGTGTAAGGTCGTTGATGCACGCCTTG,-0.156
